“And” between values parts separate entries of the source, which are not always exact repeats. Equal values may be shown once. Where a structure was tested more than once in an assay, its records may differ in their call. The source made the active and inactive calls. Rule for the calls: active = hit-call score of the fitted dose curve at least 0.9, where 1 is the maximum; inactive = score below 0.9.
read-out: Matrix Metallopeptidase 9 (MMP9), MMP9 (gene 4318); test: BSK_KF3CT_MMP9: BioMAP Diversity Plus: KF3CT Assay for Matrix Metallopeptidase 9 (MMP9) Biomarker Activity (AID 2283074); conditions: primary human keratinocytes with fibroblasts; actives raise or lower the signal
Experimental: BSK_KF3CT is a cell-based, multiplexed-readout assay that uses keratinocytes and foreskin fibroblasts, a human skin primary cell co-culture, with measurements taken at 24 hours after chemical dosing in a 96-well plate.BSK_KF3CT_MMP9 is an assay component measured in the BSK_KF3CT assay. It measures MMP-9 antibody related to regulation of gene expression using ELISA technology.Data from the assay component BSK_KF3CT_MMP9 was analyzed into 1 assay endpoint. This assay endpoint, BSK_KF3CT_MMP9, was analyzed with bidirectional fitting relative to DMSO as the negative control and baseline of activity. Using a type of binding reporter, gain or loss-of-signal activity can be used to understand changes in the signaling as they relate to the gene MMP9. Furthermore, this assay endpoint can be referred to as a primary readout, because this assay has produced multiple assay endpoints where this one serves a signaling function. To generalize the intended target to other relatable targets, this assay endpoint is annotated to the protease intended target family, where the subfamily is matrix metalloproteinase.
The levels of cell surface (or secreted, indicated by the prefix "s") biomarker endpoints were measured by ELISA. Overt cytotoxicity to cells in confluent adherent cultures (all systems other than the BT system) was assessed by measuring total protein levels using sulforhodamine B (SRB) staining in parallel cultures at the time of biomarker measurements, indicated as SRB endpoints. For proliferation assays for adherent cell types, individual cell types are cultured at sub-confluence and relative cell numbers quantified by SRB staining at time points optimized for each system (48 h: 3C and CASM3C systems; 72 h: BT and HDF3CGF systems; 96 h: SAg system). SRB was performed by staining cells with 0.1% SRB after fixation with 10% TCA and reading wells at 560 nm.Viability and proliferation of PBMC (T cells) was quantified by Alamar Blue reduction for the SAg and BT systems. For PBMC viability (referred to as PBMC Cytotoxicity within the assay endpoint names), cells were plated (75,000/well in a 96-well plate) and then chemical samples added for 1 h before addition of activators, SEB and TSST-1 (20 ng/mL final concentration each). Cells were incubated for 90 h. Then, Alamar Blue (20 uL/well) (Invitrogen, Cat DAL1100) was added for 6 h, and the plates were read with a fluorescence microplate reader at 546/580 nm (excitation/emission). For PBMC proliferation, cells were plated and activated as above but incubated for only 16 h prior to addition of Alamar Blue. Plates were read after 6 h.

Compound | AC50 | outcome
CN(C)C(=S)SSC(=S)N(C)C | 7.1 µM (active) | 
COP(N)(=O)SC (stereo not given) |  | inactive
CCCCC(CC)COC(=O)c1ccccc1C(=O)OCC(CC)CCCC (stereo not given) |  | inactive
CCOP(=S)(OCC)SCn1c(=O)oc2cc(Cl)ccc21 |  | inactive
CCCN(CCC)c1c([N+](=O)[O-])cc(S(N)(=O)=O)cc1[N+](=O)[O-] | 32.8 µM (active) | inactive
CCOc1cc(Oc2ccc(C(F)(F)F)cc2Cl)ccc1[N+](=O)[O-] |  | inactive
N#Cc1cc(Br)c(O)c(Br)c1 |  | inactive
CCOC(=O)CC(SP(=S)(OC)OC)C(=O)OCC (stereo not given) |  | inactive
COC(=O)C(C)Oc1ccc(Oc2ccc(Cl)cc2Cl)cc1 (stereo not given) | 20 µM (active) | inactive
COc1nc(C)nc(NC(=O)NS(=O)(=O)c2ccccc2CCC(F)(F)F)n1 | 23.7 µM (active) | inactive
CCOC(=O)C(Cl)Cc1cc(-n2nc(C)n(C(F)F)c2=O)c(F)cc1Cl (stereo not given) |  | inactive
CON(C)C(=O)Nc1ccc(Cl)c(Cl)c1 |  | inactive
CCNc1nc(Cl)nc(NCC)n1 |  | inactive
CCNc1nc(Cl)nc(NC(C)C)n1 |  | inactive
CCCCNC(=O)n1c(NC(=O)OC)nc2ccccc21 |  | inactive
Cc1cc(Cl)ccc1OCC(=O)O |  | inactive
CCCC1COC(Cn2cncn2)(c2ccc(Cl)cc2Cl)O1 (stereo not given) |  | inactive
Cc1c(F)c(F)c(COC(=O)C2C(/C=C(\Cl)C(F)(F)F)C2(C)C)c(F)c1F (stereo not given) | 2.72 µM (active) | 

Compound | AC50 | outcome
Cc1ccc(-c2c(Cl)nc(C#N)n2S(=O)(=O)N(C)C)cc1 | 6.7 µM (active) | 
COP(=S)(OC)Oc1nc(Cl)c(Cl)cc1Cl |  | inactive
CC1=C(C(=O)Nc2ccccc2)SCCO1 |  | inactive
CCCCNC(=O)OCC#CI | 29.4 µM (active) and 13.7 µM (active) | 
COc1nc(NC(C)C)nc(NC(C)C)n1 |  | inactive
CC(C)Oc1cc(-n2nc(C(C)(C)C)oc2=O)c(Cl)cc1Cl | 28.8 µM (active) | 
CCCCOC(=O)c1ccccc1C(=O)OCCCC |  | inactive
CC1COC(Cn2cncn2)(c2ccc(Oc3ccc(Cl)cc3)cc2Cl)O1 (stereo not given) | 31.1 µM (active) | 
C=CC1(C)OC(=O)N(c2cc(Cl)cc(Cl)c2)C1=O (stereo not given) |  | inactive
Oc1ccccc1-c1ccccc1 |  | inactive
CO/C=C(/C(=O)OC)c1ccccc1Oc1cc(Oc2ccccc2C#N)ncn1 | 2.7 µM (active) | inactive
COc1nc(C)nc(NC(=O)NS(=O)(=O)c2ccccc2Cl)n1 |  | inactive
N#Cc1nn(-c2c(Cl)cc(C(F)(F)F)cc2Cl)c(N)c1S(=O)C(F)(F)F (stereo not given) |  | inactive
CCc1nn(C)c(C(=O)NCc2ccc(C(C)(C)C)cc2)c1Cl | 30.6 µM (active) | 
O=C(Nc1ccccc1)Nc1ccnc(Cl)c1 |  | inactive
COC(=O)N(OC)c1ccccc1COc1ccn(-c2ccc(Cl)cc2)n1 | 3.97 µM (active) | 
COc1ccc(C(c2ccc(OC)cc2)C(Cl)(Cl)Cl)cc1 | 12.7 µM (active) | 
CNC(=O)ON=CC(C)(C)SC |  | inactive

From PubChem BioAssay (EPA / NIEHS)
